Screening results: PubChem BioAssay, The Scripps Research Institute Molecular Screening Center
LEDGF integ inh = blocks HIV-1 LEDGF/p75-dependent DNA integration; TR-FRET IN-LEDGF/p75 DNA integration, Eu/Cy5; inhibition, % at 3.7 µM; 370,000 compounds, 0.64% hits;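 active = inhibition above the screen-wide mean plus 3 SD, cut at about 13% in these data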;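 also: signal is the Cy5 over europium emission ratio at 671 and 618 nm; 0% = plate median of compound wells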
MBD2 DNA inh = MBD2-methylated oligo binding inhibition. Q9UBB5. TR-FRET, MBD2 binding to methylated oligonucleotide. inhibition, % at 4.4 µM. 370,000 compounds, 0.31% hits. AID 686964; in the data active = inhibition above about 13%
UHRF1 binding = blocks human UHRF1 binding to methylated DNA. UHRF1 binding to methylated oligo, TR-FRET. inhibition, % at 4.4 µM. 370,000 compounds, 0.75% hits. AID 687016; in the data active = inhibition above about 21%;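 also: UHRF1 SRA domain binding a hemimethylated CpG hairpin DNA probe; 0% = median of test compound wells and 100% = reference inhibitor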
PRMT1 inh = blocks human protein arginine methyltransferase 1; Q99873; recombinant PRMT1, activity-based probe fluorescence polarization; inhibition, % at 2.79 µM; 370,000 compounds, 1.3% hits;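 active = inhibition above about 21% made by adding two undisclosed values, limit read from the data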
Target sequence (Q99873 whole entry, looked up): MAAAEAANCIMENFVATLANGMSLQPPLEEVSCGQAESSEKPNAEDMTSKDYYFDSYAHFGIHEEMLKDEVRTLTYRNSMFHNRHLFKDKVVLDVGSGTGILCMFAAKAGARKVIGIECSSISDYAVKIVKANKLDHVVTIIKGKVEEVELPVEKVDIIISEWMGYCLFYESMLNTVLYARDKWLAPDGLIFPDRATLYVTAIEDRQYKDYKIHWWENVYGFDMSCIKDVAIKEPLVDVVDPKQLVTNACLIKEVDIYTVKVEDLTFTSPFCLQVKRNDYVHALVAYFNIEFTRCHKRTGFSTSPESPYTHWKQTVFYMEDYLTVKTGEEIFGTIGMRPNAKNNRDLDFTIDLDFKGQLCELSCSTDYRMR
IN multimer up = HIV-1 integrase multimerization activation, counter-screen; activation, % at 7.7 µM; AID 1053131; shares compounds with LEDGF integ inh; TR-FRET HIV-1 integrase multimerization, biochemical; 2,000 compounds, 17% hits; in the data active = activation above about 8.9%
TR-FRET interf = optically interferes with TR-FRET readout in LEDGF counter-screen | AID 1053135 | 2,000 tested, under 10 active | TR-FRET optical interference counterscreen, HIV-1 IN multimerization | shares compounds with LEDGF integ inh | inhibition, % at 7.7 µM;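 active = inhibition above the mean over all tested compounds plus 3 SD, which no compound reached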;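 also: 0% = integrase with antibodies and DMSO and 100% = antibodies without integrase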
IN-LEDGF confirm = confirmation of HIV-1 LEDGF/p75-dependent integration inhibitors | shares compounds with LEDGF integ inh | 2,000 compounds, 36% hits | inhibition, % at 3.7 µM | AID 1053136 | TR-FRET LEDGF/p75-dependent HIV-1 integration, biochemical; in the data active = inhibition above about 14%
Starred values were filed as active, the others as inactive. A selection: hits, their analogues and other compounds. The true share with any hit is near 2.5%.

Cc1ccc(S(=O)(=O)NC[C@H]2O[C@@H](n3ccc(N)nc3=O)[C@H](O)[C@@H]2O)s1 was read as LEDGF integ inh 3, MBD2 DNA inh -5, UHRF1 binding 0 and PRMT1 inh 0.
For CCCCNC(=O)C1c2ccccc2OCC(=O)N1Cc1cccnc1 (configuration not stated) the results were LEDGF integ inh -3, MBD2 DNA inh 1, UHRF1 binding -2 and PRMT1 inh 3.
For O=C(CCN1C(=O)c2ccccc2C1=O)N1CCN(Cc2ccccc2)CC1 the results were LEDGF integ inh -1, MBD2 DNA inh 4, UHRF1 binding 0 and PRMT1 inh -2.
`Cc1cccc2sc(NC(=O)CCn3cccc3)nc12` gave LEDGF integ inh -5, MBD2 DNA inh 2, UHRF1 binding -2 and PRMT1 inh 5.
For CN1CCN(S(=O)(=O)c2cccc(C(=O)N3CCN(c4ccccc4F)CC3)c2)CC1 the results were LEDGF integ inh 26*, MBD2 DNA inh -8, UHRF1 binding -2, PRMT1 inh -3, IN multimer up -3, TR-FRET interf 9 and IN-LEDGF confirm -1.
For O=C1c2cccc(Cl)c2C(=O)c2c1cccc2N1CCCC1 the results were LEDGF integ inh 32*, MBD2 DNA inh -3, UHRF1 binding 14, PRMT1 inh 7, IN multimer up 1, TR-FRET interf -6 and IN-LEDGF confirm -9.
For Cc1cn([C@H]2C[C@H](O)[C@@H](/C=C/C(=O)NCc3ccco3)O2)c(=O)[nH]c1=O the results were LEDGF integ inh 1, MBD2 DNA inh -4, UHRF1 binding -1 and PRMT1 inh 0.
For COC(=O)c1ccc(NCN2C(=O)C3C4CCC(C4)C3C2=O)cc1 (configuration not stated) the results were LEDGF integ inh 3, MBD2 DNA inh -1, UHRF1 binding -3 and PRMT1 inh 1.
Screening O=c1[nH]c2cc3c(cc2cc1CN(Cc1nnnn1CC1CCCO1)C1CCCCC1)OCO3 (configuration not stated) returned LEDGF integ inh 18*, MBD2 DNA inh -7, UHRF1 binding -8, PRMT1 inh 23*, IN multimer up 2, TR-FRET interf -6 and IN-LEDGF confirm -2.
For CN(C)S(=O)(=O)c1cccc(CNCC2COc3ccccc3O2)c1 (configuration not stated) the results were LEDGF integ inh -3, MBD2 DNA inh 1, UHRF1 binding 0 and PRMT1 inh 1.
Cc1ccccc1OCCCN1CCOCC1 was read as LEDGF integ inh 29*, MBD2 DNA inh 6, UHRF1 binding 5, PRMT1 inh 2, IN multimer up 1, TR-FRET interf -4 and IN-LEDGF confirm -10.
For Cc1nc(Cl)c(C(=O)NCc2ccccc2)c(C)c1[N+](=O)[O-] the results were LEDGF integ inh 20*, MBD2 DNA inh 1, UHRF1 binding -1, PRMT1 inh 1, IN multimer up 0, TR-FRET interf 1 and IN-LEDGF confirm 0.
For NC(c1csc(Nc2ccccn2)n1)c1ccccc1Cl (configuration not stated) the results were LEDGF integ inh 15*, MBD2 DNA inh -5, UHRF1 binding -5, PRMT1 inh -5, IN multimer up -1, TR-FRET interf 7 and IN-LEDGF confirm -7.
Screening CCn1c(NC(=O)/C=C/c2ccc(F)cc2)nc2ccccc21 returned LEDGF integ inh 16*, MBD2 DNA inh 4, UHRF1 binding -2, PRMT1 inh 4, IN multimer up 0, TR-FRET interf -2 and IN-LEDGF confirm 11.
`COc1cc(C(C(=O)NCC2CCCO2)N(C(=O)Cn2nnc3ccccc32)c2ccc(OC)c(OC)c2)ccc1O` (configuration not stated) gave LEDGF integ inh 42*, MBD2 DNA inh 9, UHRF1 binding -1, PRMT1 inh 3, IN multimer up 1, TR-FRET interf -5 and IN-LEDGF confirm 3.
For CCN(C[C@H]1N[C@@](C)(C(=O)OC)[C@H]2C(=O)N(C)C(=O)[C@@H]12)S(=O)(=O)c1ccc(C)cc1 the results were LEDGF integ inh 34*, MBD2 DNA inh -7, UHRF1 binding -1, PRMT1 inh 2, IN multimer up -3, TR-FRET interf 12 and IN-LEDGF confirm -1.
CCCCn1c(N)c(N(CCOC)C(=O)c2ccc(NC3CC3)c([N+](=O)[O-])c2)c(=O)[nH]c1=O was read as LEDGF integ inh 0, MBD2 DNA inh -7, UHRF1 binding -3 and PRMT1 inh -1.
Screening COc1ccc(CCNC(=O)c2ccc3c(c2)S(=O)(=O)N=C2CCCCCN23)cc1 returned LEDGF integ inh -2, MBD2 DNA inh 1, UHRF1 binding 1 and PRMT1 inh 2.
CC1(C(=O)NS(=O)(=O)C2CC2)CCN(C(=O)COc2ccc(Cl)cc2Cl)C1 (configuration not stated) was read as LEDGF integ inh 14*, MBD2 DNA inh 1, UHRF1 binding 2, PRMT1 inh -1, IN multimer up -2, TR-FRET interf 10 and IN-LEDGF confirm 1.
CSc1ccc(C(=S)N2CCN(CCO)CC2)cc1 was read as LEDGF integ inh -2, MBD2 DNA inh -1, UHRF1 binding -1 and PRMT1 inh 21.
Screening NC(=O)c1cc(S(=O)(=O)NCCc2ccc(Cl)cc2)cs1 returned LEDGF integ inh 4, MBD2 DNA inh -3, UHRF1 binding 3 and PRMT1 inh -1.
`CCC(=O)N1c2ccc(S(=O)(=O)NCc3ccccc3)cc2CC1C` (configuration not stated) gave LEDGF integ inh 0, MBD2 DNA inh -6, UHRF1 binding -1 and PRMT1 inh 0.
Screening Cc1ccc(CNc2ccc(O)cc2)cc1 returned LEDGF integ inh 20*, MBD2 DNA inh -8, UHRF1 binding -2, PRMT1 inh 16, IN multimer up 11*, TR-FRET interf -56 and IN-LEDGF confirm 31*.
C[C@@H]1[C@H](O)[C@@H](C)/C=C/C=C/C=C/C=C/C=C/C=C/C=C/[C@H](OC2O[C@H](C)[C@@H](O)[C@H](N)[C@@H]2O)C[C@@H]2O[C@](O)(C[C@@H](O)C[C@@H](O)[C@H](O)CC[C@@H](O)C[C@@H](O)CC(=O)O[C@H]1C)C[C@H](O)[C@H]2C(=O)O (some centres not stated) was read as LEDGF integ inh 32*, MBD2 DNA inh 5, UHRF1 binding 8, PRMT1 inh 3, IN multimer up 0, TR-FRET interf 2 and IN-LEDGF confirm 78*.
Screening O=C(Nc1ccc(Cl)c(Cl)c1)C1CCN(c2nnc(-n3cccc3)s2)CC1 returned LEDGF integ inh -1, MBD2 DNA inh -3, UHRF1 binding -3 and PRMT1 inh -2.
Screening O=C(/C=C/c1ccco1)Nc1sc2c(c1C(=O)O)CCC2 returned LEDGF integ inh 21*, MBD2 DNA inh 8, UHRF1 binding 33*, PRMT1 inh 11, IN multimer up 3, TR-FRET interf -9 and IN-LEDGF confirm -3.
`O=C(CSc1nc2ccccc2o1)NC(=O)NCc1ccco1` gave LEDGF integ inh 1, MBD2 DNA inh 2, UHRF1 binding 1 and PRMT1 inh 3.
